High-throughput results from PubChem.
Hits are enriched below; roughly 21% of the tested compounds scored in any of these assays.
Pf growth 96h: P. falciparum growth inhibition at 96 hours. P. falciparum luciferase reporter growth, 96 h. Potency, µM (top dose mostly 28.7 µM), most hits filed as inhibitors. 320,000 compounds, 6.9% hits. AID 504834
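Two parasite generations (96 h, 37 C, 5% CO2) of compound exposure in infected erythrocytes (0.05% parasitemia, 2% hematocrit). Luciferase-reporter P. falciparum; decreased luminescence indicates inhibited growth, aimed at apicoplast-acting delayed death.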
NS1 function inh: influenza NS1 inhibition; 270,000 compounds, 0.4% hits; Potency, µM (series often up to 46.1 µM); calls by dose curve; note: actives are rising curves; nearly all actives have a fitted effect of over 50% in size
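OD600 was taken as the measure of yeast growth restored by compound in an NS1-expressing S. cerevisiae strain. Cells had been washed out of glucose medium and diluted 1:100 into galactose -URA medium, pH 6.0.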
Pf growth 48h: P. falciparum growth inhibition at 48 hours (one generation) | P. falciparum luciferase growth in erythrocytes, 48 h | Potency, µM (titrated, usually from 28.7 µM), actives largely listed as inhibitors | 310,000 compounds, 5.9% hits
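Luminescence readout; reporter = integrated firefly luciferase in P. falciparum. RBC culture at 2% hematocrit, 0.1% parasitemia final, 37 C/5% CO2; decreased signal taken as growth inhibition.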
Cycloheximide cs: affects cycloheximide protein synthesis inhibition readout, counter-screen; cell reporter, cycloheximide protein synthesis inhibition counterscreen; max response, %; 300,000 compounds, 12% hits; AID 2314; in the data active = max response mostly above about 13%, no sharp cut-off; inactive = mostly below about 14%; note: read at 38.3 µM for the half of the compounds with a filed dose
Shiga inhibitor: Shiga toxin inhibition; AID 2315; 290,000 compounds, 9.2% hits; inhibition, % at 38.7 µM; Vero cells, Shiga toxin protein synthesis inhibition reporter; in the data active = inhibition mostly above about 28%, no sharp cut-off; inactive = mostly below about 43%
Hits are given with their value; n = inactive; u = inconclusive; x = no result given; ! = a repeat was not active; [ ] = dose if it differs, or a comment. Unless noted, calls come from the whole dose curve; as a rule, active = well fitted inhibition curve with a large enough effect; inconclusive = small, poorly fitted or top-dose-only effect, or another doubt; inactive = no such curve, though single readings can be large or run the other way.

SMILES | Pf growth 96h | NS1 function inh | Pf growth 48h | Cycloheximide cs | Shiga inhibitor
CC(CNS(=O)(=O)c1ccc2c(c1)CC(=O)N2C)c1ccccc1 (configuration not stated) | 10µM | n | 9.3µM | n | n
CCCCN(CC)CCCNC(=O)c1csc2c1CCCCC2 | u | x | n | n | n
O=[N+]([O-])c1cccc(-c2cnc3ccccc3n2)c1 | n | n | n | 24 | 63
Cc1nc2ccccc2c(=O)n1NC(=O)c1ccc(Cl)cc1 | u | n | n | n | n
CC(Sc1nnc(-c2cccnc2)n1-c1ccccc1)C(=O)NCc1ccc2c(c1)OCO2 (configuration not stated) | x | n | n | 40 | 76
COc1c(Br)cc(Br)cc1C(=O)Nc1ccccc1N1CCCC1 | n | n | u | n | n
CC#CC(=O)N1CCC(C(=O)Nc2ccc(Oc3ccccc3)nc2)CC1 | u | n | n | 34 | 87
O=C(NCCS(=O)(=O)N1CCN(c2ccc(F)cc2)CC1)C12CC3CC(CC(C3)C1)C2 | n | x | 11.7µM | x | x
O=C(Cn1ncc2c([nH]c3ccccc32)c1=O)N1CCN(c2ccc(F)cc2)CC1 | n | n | n | n | n
CC1(C)CC(=O)C/C(=N/NC(=O)COc2ccc3ccccc3c2Br)C1 | u | n | u | n | n
CCOC(=O)c1sc(NC(=O)C2CCC2)cc1C | u | x | n | 28 | 116
CC(C)C(NC(=O)C(CC(=O)O)NC(=O)C(CCCCN)NC(=O)C(N)CCCN=C(N)N)C(=O)NC(Cc1ccc(O)cc1)C(=O)O (configuration not stated) | 1.5µM | x | n | x | x
Cc1cc(C)n(CC(=O)Nc2ccc(N3CCOCC3)c(Cl)c2)c(=O)c1C#N | n | n | n | n | n
COc1ccc(N2C(=O)[C@@H]3[C@H](C2=O)[C@H]2c4ccccc4C=CN2[C@@H]3C(=O)Nc2ccccc2)cc1 | 9.3µM | n | x | n | n
COC(=O)c1cn(C(=O)/C=C/c2ccc(OC)c(OC)c2)c2ccccc12 | n | n | u | n | n
O=C(Oc1ccccc1O)c1cccc2ccccc12 | n | n | n | n | n
NC(=O)NC(=O)COC(=O)c1cccc(S(=O)(=O)N2CCCCCC2)c1 | n | n | n | n | n
O=S(=O)(Nc1ccc(-n2cccc2)cc1)c1ccccc1 | n | n | u | n | n
N#Cc1ccc(C(=O)NCC2CCCCC2)cc1 | n | n | n | 11 | 51
CCOc1ccc(NC(=O)CC(c2ccccc2)c2ccc(F)cc2)cc1 (configuration not stated) | u | n | n | n | n
N#Cc1cccc(NCC(=O)Nc2ccc3c(c2)OCCO3)c1 | n | n | n | 27 | 63
CCc1nn(C(C)C(=O)NCCN2CCN(c3cccc(C)c3C)CC2)c(=O)c2cc3occc3n12 (configuration not stated) | n | n | n | n | n
CCCCn1c(/N=C/c2c[nH]c3ccccc23)nc2ccccc21 | n | n | u | n | n
CC(=O)c1ccc(NC(=O)COC(=O)c2ccc(F)cc2F)cc1 | n | n | n | 12.7 | n
CC(C)c1ccccc1OCC(=O)Nc1ccc2[nH]ncc2c1 | u | n | u | n | n
SMILES | Pf growth 96h | NS1 function inh | Pf growth 48h | Cycloheximide cs | Shiga inhibitor
O=C(NCc1ccc(F)cc1)C(=O)Nc1nc(C23CC4CC(CC(C4)C2)C3)cs1 | n | n | 11.7µM | n | n
CCN(CC)S(=O)(=O)c1cccc(C(=O)NC(C)C(c2cccs2)N2CCCC2)c1 (configuration not stated) | n | n | n | n | n
N#Cc1ccsc1NC(=O)c1ccc(Cl)c([N+](=O)[O-])c1 | u | n | n | 51 | 99
S=C(NCC(c1ccco1)N1CCCC1)Nc1ccccc1 (configuration not stated) | u | x | u | n | n
C=CCN1CCN(C(=O)c2ccc(-c3ccccc3)cc2)CC1 | 1.3µM | n | n | n | n
OCc1ccncc1.OCc1ccncc1.[Cl][Pt]([Cl])([Cl])[Cl] | x | n | x | x | x
Cc1cc(-c2nnc(SCC(=O)Nc3ccccc3C(F)(F)F)o2)c(C)n1-c1ccccc1 | x | n | n | 39.5 | n
Cc1ccc(C(C)C)c(OCC(O)CNC2CCCC2)c1 (configuration not stated) | n | n | 5.2µM | n | n
Cc1ccc(-c2cc3nc(C)cc(NCc4ccco4)n3n2)cc1 | n | n | n | 55 | 59
CCOC(=O)C1C(C(=O)NN)C1C(=O)Nc1ccccc1 (configuration not stated) | n | x | 13µM | n | n
c1nc(NC2CCCCC2)c2[nH]cnc2n1 | n | n | n | n | n
COc1ccc(-n2nnnc2SCC(=O)Nc2cc(OC)c([N+](=O)[O-])cc2C)cc1 | 2.94µM | n | u | n | n
COc1cccc(NC(=O)/C=C/c2ccc(S(=O)(=O)N3CCOCC3)cc2)c1 | 10µM | x | u | x | x
O=C(c1ccc(CNS(=O)(=O)c2ccc(Br)cc2)cc1)N1CCC2(CC1)OCCO2 | u | n | u | n | n
NNC(=O)c1nn(-c2ccc(Cl)cc2)cc1O | u | n | 9.3µM | n | n
O=C(Cc1ccccc1)N/N=C/c1ccc(-c2ccc([N+](=O)[O-])cc2)o1 | n | n | n | n | n
CN(C)c1ccc(-c2noc(C3CCN(S(=O)(=O)c4ccc(C(=O)O)cc4)CC3)n2)cc1 | x | n | x | x | x
CCCNc1sc(S(=O)(=O)CCC)nc1S(=O)(=O)c1ccc(C)cc1 | n[5.75 µM] | x | u | n | n
COc1ccc(NC(=O)CCCn2c(=O)c3sccc3n(Cc3ccc(C)cc3)c2=O)cc1 | n | n | n | n | n
CCOC(=O)c1sc(NC(=O)Nc2ccccc2)cc1C | n | n | n | 152 | 99
Cc1cc(C(=O)COC(=O)c2ccc(O)cc2)c(C)n1CC1COc2ccccc2O1 (configuration not stated) | 13µM | n | u | n | n
COc1ccc(C(=O)CSC2=NS(=O)(=O)c3cc(Cl)ccc3N2)cc1 | n | x | n | x | x
COC(=O)Nc1ccc(OCC(=O)N2CCOCC2)cc1 | n | n | n | n | n
c1ccc(-c2nc(NCc3ccco3)c3ccccc3n2)nc1 | 2.94µM | n | 2.62µM | n | n
O=C(NCc1ccc2c(c1)OCO2)Nc1ccc(F)cc1 | u | n | n | 36.8 | 44.5
O=C(Nc1ccc(-c2cn3c(n2)SCC3)cc1)c1ccc2c(c1)OCO2 | u | x | u | n | n
CC(=O)Nc1ccc(NS(C)(=O)=O)cc1 | 4.7µM | n | x | n | n
CCOc1ccc(Cn2nnc(-c3ccc(S(C)(=O)=O)cc3)n2)cc1OCC | 0.93µM | x | u | x | x
COc1cc(/C=C2\SC(=S)N(CCC(=O)NCCc3ccccc3)C2=O)cc(OC)c1OC | n | n | n | n | n
CCn1cc(CN2CCN(CCC(C)C)C(CCO)C2)c2ccccc21 (configuration not stated) | n | n | u | n | n
